# This is a sample that favours compounds with a hit; in the whole collection about 2.8% have one here.
# Shn3 3UTR inh: inhibitors of Schnurri-3 3'UTR reporter in osteoblasts. Clone20 osteoblast Shn3 3'UTR firefly luciferase, 24 h. inhibition, % at 12.5 µM. 360,000 tested, 0.52% active;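 active = mean inhibition of at least 75% with every replicate also reaching 75%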;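 also: 0% = median of neutral control wells and 100% = pilot-screen positive control compound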
# Peg3 promoter: reduces Peg3 promoter-driven luciferase expression in HeLa; HeLa PEG-Prom luciferase reporter, luminescence, overnight; inhibition, % at 20 µM; 360,000 tested, 1.7% active; AID 588405;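 active = inhibition of at least 50% at 20 µM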
# KKLEB cytotox: CF airway cell cytotoxicity counter-screen | KKLEB CF airway cells viability, ATPlite luminescence, overnight; hits give low values; cells stimulated with P. aeruginosa culture filtrate | activity change (cytotoxicity), % at 5 µM | 360,000 tested, 0.36% active | AID 602141;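 active = corrected activity change at or below -50% at 5 µM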
# CF NFkB inh: cystic fibrosis NF-kB activation inhibition; inhibition, % at 5 µM; AID 588850; 360,000 tested, 0.86% active; KKLEB NF-kB-GFP reporter, PAF-induced, GFP fluorescence overnight;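 active = at least 50% inhibition at 5 µM, scaled per plate between neutral and stimulator controls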;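 also: PAF is a Pseudomonas aeruginosa culture filtrate used as stimulus; plate controls were PAF-stimulated DMSO wells for no effect and unstimulated DMSO wells for full effect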
# TRPM1 prom inh: inhibitors of MITF-driven TRPM1 promoter in melanoma cells; 330,000 tested, 0.83% active; inhibition, % at 12.5 µM; AID 488899; SK-MEL-5 TRPM1 promoter luciferase, 24 h;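 active = mean inhibition across replicates of 60% or more, whatever share of single replicates reaches that level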
# HIF-2a block: blocks HIF-2a reporter activity. inhibition, % at 18.8 µM. 786-0 RCC cells HIF-2a reporter, luciferase luminescence, overnight. 360,000 tested, 0.72% active;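 active = inhibition of the luminescence signal of 40% or more relative to plate controls, in a single-dose primary screen at 18.75 µM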
# An asterisk follows results filed as active; nt = not tested or not shown.
SMILES,Shn3 3UTR inh,Peg3 promoter,KKLEB cytotox,CF NFkB inh,TRPM1 prom inh,HIF-2a block
Cc1ccc(S(=O)(=O)NCCNc2ccc(Br)c(C)c2)cc1,48,4,2,5,11,3
COc1ccc(OC)c(NC(=O)C2CC(=O)N(Cc3ccco3)C2)c1 (configuration not stated),-7,-12,-3,4,1,13
COc1ccc(/C=C2\SC(=S)N(CCC(=O)NCCCn3ccnc3)C2=O)cc1,-10,-35,0,1,3,40*
COc1ccc(CNC(=O)C2(C)Cc3ccccc3C(=O)O2)cc1 (configuration not stated),-16,6,12,-13,14,7
Nc1ccccc1S(=O)(=O)NCCCCc1ccccc1,-1,13,0,-9,11,-5
O=c1c2ccccc2ncn1-c1ccccc1C(F)(F)F,-5,14,-8,12,1,7
CCc1nnc(NC(=O)CSc2nnc(Cc3cc(=O)[nH]c(=O)[nH]3)n2-c2cccc(OC)c2)s1,9,21,2,13,1,9
Cc1cc(Cl)c(C(=O)Nc2cccc(C(F)(F)F)c2)c(C)n1,-9,17,8,-15,6,-13
Cc1cccc(C)c1N1C(=O)c2ccccc2NC(=O)C1C(=O)Nc1ccc2c(c1)OCCO2 (configuration not stated),nt,nt,nt,nt,nt,1
CN(Cc1ccc(F)cc1)C(=O)C(Cc1ccccc1)NC(=O)c1ccccc1 (configuration not stated),17,35,1,-13,6,15
CC(c1ccccc1)n1ccnc1CO (configuration not stated),-17,10,-3,6,nt,5
COc1ccc(-c2noc(CCCCC(=O)N3CCN(c4cc(C)ccc4C)CC3)n2)cc1,92*,-7,-4,23,53,13
FC(F)(F)c1cccc(-n2c(Cn3nnc4ccccc43)n[nH]c2=S)c1,10,0,2,-10,nt,15
CCN(CC)CCNc1ncnc2c1sc1nc(N3CCOCC3)c3c(c12)CCCC3,3,100*,-19,12,77*,8
Cc1cc(C)c2cc3c(N)c(C(=O)N4CCOCC4)sc3nc2c1,-23,-39,7,4,-49,-13
NCC12CC3CC(C1)CC(c1ccc(Cl)cc1)(C3)C2,27,108*,-29,23,23,13
Nc1ccccc1C(O)(Cc1ccccc1)c1ccccc1 (configuration not stated),-10,13,9,-6,-7,25
Cc1c(NC(=O)c2c(N)sc3c2CCCC3)c(=O)n(-c2ccccc2)n1C,15,5,3,4,11,4
COc1ccc(NC(=O)c2cc(-c3cc(C)cc(C)c3O)n[nH]2)cc1Cl,11,61*,-4,33,2,-12
COC(=O)CC1(c2cccc3ccccc23)C(=O)c2ccccc2C1=O,-15,13,-1,1,30,78*
CSc1nc(N)c(C#N)c(-c2ccc(Cl)cc2)c1C#N,11,58*,-5,-3,3,38
CCCC1OC2CC3C4CCC5=CC(=O)C=CC5(C)C4C(O)CC3(C)C2(C(=O)O)O1 (configuration not stated),8,1,32,74*,-12,29
COCCOC(=O)c1[nH]c2c(c1C)C(=O)CC(c1ccco1)C2 (configuration not stated),66,-2,-11,37,nt,-4
COC(=O)COc1ccc(S(=O)(=O)N2CCN(c3ccc(OC)cc3)CC2)cc1,-1,4,-8,22,-14,8
CC1C/C(=C\c2cccnc2)C(=O)/C(=C/c2cccnc2)C1 (configuration not stated),71,107*,-96*,105*,97*,93*
SMILES,Shn3 3UTR inh,Peg3 promoter,KKLEB cytotox,CF NFkB inh,TRPM1 prom inh,HIF-2a block
c1ccc(CCc2nn3c(-c4ccncc4)nnc3s2)cc1,8,-35,-14,72*,-19,-8
CC(=O)N1c2ccc(Cl)cc2C2C=CCC2C1c1cccc2ccccc12 (configuration not stated),62,66*,-18,35,10,17
COc1ccc(C2C3(C#N)C(N)=NC(OC)(OC)C23C#N)cc1 (configuration not stated),4,17,-8,17,18,5
NC(Cc1ccc(C(F)(F)F)cc1)c1csc(Nc2cnccn2)n1 (configuration not stated),1,2,11,-26,nt,-28
COc1ccccc1Nc1nc(NCC(C)C)nc(N)c1[N+](=O)[O-],-8,45,-14,55*,-10,26
O=C(CCc1ccccc1)NC(=S)NCc1ccco1,-13,-41,1,-2,8,-35
O=C(CSc1n[nH]c(=O)n1C1CC1)Nc1cc(Cl)ccc1Oc1ccccc1,60,50*,-10,-3,13,13
CC(OC(=O)c1ccc([N+](=O)[O-])s1)C(=O)NC1CCCCC1C (configuration not stated),-9,4,-5,15,78*,-4
Oc1ccccc1N1CCN(c2ncnc3scc(-c4ccccc4)c23)CC1,-9,59*,1,36,2,24
CCCCCCCCSC1=CC(=O)C(OC)=C(OC)C1=O,95*,93*,-36,63*,nt,9
Cc1cc(C)nc(Nc2nc(C(N)Cc3ccc(Cl)cc3)cs2)n1 (configuration not stated),1,92*,-2,11,nt,10
COc1ccccc1N1CCN(CC(=O)Nc2cc(C)nn2-c2nc(C)cc(C)n2)CC1,-14,52*,-6,21,6,11
O=C(Nc1cccc(N2C(=O)C=CC2=O)c1)c1cccs1,22,92*,1,40,73*,9
Cc1ccc(C(=O)c2oc3ccc(Cl)cc3c2NC(=O)CN2CCN(C)CC2)cc1,-19,107*,-12,13,10,-50
CCN1CCN(C2=C(NS(=O)(=O)c3ccccc3)C(=O)c3ccccc3C2=O)CC1,2,23,14,-17,67*,-53
O=C(CN1c2ccccc2Sc2ccccc21)NNC(=S)Nc1ccc(Cl)cc1Cl,11,50*,-17,26,-3,0
Cc1cn([C@H]2C[C@H](O)[C@@H](CCC(=O)NCC3CCCO3)O2)c(=O)[nH]c1=O (some centres not stated),-6,3,-1,11,nt,10
Cc1ccc2c(c1)c1c3n2CCN(C(=O)CN2CCN(C)CC2)C3CCC1 (configuration not stated),12,18,-1,13,-42,-2
CC(=O)Nc1ccc(NC(=O)C(C)OC(=O)CCCOc2ccc(Cl)cc2C)cc1 (configuration not stated),-11,-14,11,1,5,-7
Cc1cc(C)n(-c2ncnc3sc4c(c23)CC(C)CC4)n1 (configuration not stated),11,16,13,-28,1,14
